Results published in PubChem BioAssay AID720609 (Broad Institute, 2013).
Results with a measured potency or affinity are listed apart. The source made the active and inactive calls.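 The calls were made as follows: active = viability signal falls with a fitted half-maximal concentration at or below a set limit at all three treatment times; inconclusive = treatment times disagree, or a flat partial drop, or poor fit; inactive = inactive at every treatment time.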

Assay: cytotoxicity in HeLa cervical cancer cells – cell-based, CellTiter-Glo ATP luminescence, 8-48 h, dry powder, mechanism study for HRAS target identification, late-stage follow-up (AID 720609)

| SMILES | outcome |
| --- | --- |
| Cc1onc(C(=O)N2CCN(C(c3ccncc3)c3ccncc3)CC2)c1[N+](=O)[O-] | inactive |
| CCC(=O)N(c1ccc(OC)c(Cl)c1)C(C(=O)NCCc1ccccc1)c1cccs1 (configuration not stated) | inactive |
